Assay outcomes (PubChem BioAssay)
Kir21 inh – inhibitors of mouse Kir2.1 inward-rectifier potassium channel | HEK293-Kir2.1, FluxOR thallium flux fluorescence; stronger effect = lower value | Inward rectifier potassium channel 2 (Mus musculus), P35561 | 310,000 compounds, 0.85% hits | B-score at 10 µM;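 active means fluorescence ratio B-score at or below minus 3 SD of library scores, with starting-brightness B-score within 2 SD, cut at about -4.2 in these data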;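 further: channel flux triggered by added potassium and thallium sulfate stimulus; B-score of peak minus minimum fluorescence over baseline after thallium stimulus; more negative B-score means stronger Kir2.1 block with less thallium influx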
CHT allo act – CHT positive allosteric modulators, primary screen, cell-based, membrane potential dye, choline EC20; CHT-expressing cells; stronger effect = higher value; LV-AA mutant CHT in HEK293 cells; B-score at 10 µM; 310,000 compounds, 0.49% hits; AID 488977, 2010;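 active means initial fluorescence not abnormally high and integrated response B-score, plate-corrected, over 3 SD above library mean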
TMEM16A inh – TMEM16A chloride channel inhibitors, primary screen, cell-based, HTS. AID 588511, 2011. HEK293 TMEM16A/YFP iodide influx fluorescence, ionomycin. 310,000 compounds, 1.2% hits. Anoctamin-1 (Mus musculus), Q8BHY3. normalized B-score (activity score, 25-100; higher = stronger inhibition) at 10 µM;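 active means ratio plate-corrected score three or more library SD toward inhibition, starting fluorescence score within five deviations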;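 further: score derived from kinetic fluorescence span divided by baseline fluorescence per well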
TMEM16A act – TMEM16A chloride channel activators or potentiators, primary screen, cell-based, HTS. Anoctamin-1 (Mus musculus), Q8BHY3. HEK293 TMEM16A/YFP-H148Q/I152L, iodide quench fluorescence; stronger effect = lower value. B-score at 10 µM. 340,000 compounds, 0.3% hits. AID 623877, 2012;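 active means fluorescence-ratio B-score plate-corrected deviation score at least 3 library SD below zero, with starting fluorescence score within 5 deviations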;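 further: channel opened by trigger with iodide after compound preincubation; score built on the fluorescence ratio of max minus min over baseline; more negative score means more quench and so TMEM16A activation or potentiation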
CHT inh – inhibitors of human choline transporter CHT | B-score at 10 µM | 310,000 compounds, 0.86% hits | CHT-expressing cells, membrane potential dye, choline response; stronger effect = lower value | High affinity choline transporter 1 (Homo sapiens), Q9GZV3;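 active means B-score over 3 SD under the library average, and starting fluorescence ratio not unusually high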;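 further: choline stimulus applied at its EC90 after an EC20 pre-addition; B-score computed on integrated fluorescence ratio after choline addition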
Rce1 inh – yeast Rce1p protease inhibitors, primary screen, biochemical, fluorescence, cell-free homogeneous; AID 2563, 2010; yeast membranes, quenched prenylated peptide cleavage fluorescence; 290,000 compounds, 0.27% hits; CAAX prenyl protease 2 (Saccharomyces cerevisiae (strain ATCC 204508 / S288c)), Q03530; calls only;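 active means fall in fluorescence gain of 50% or more versus controls, with final raw signal at or below 3038400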;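 further: plate controls were neutral control wells for no effect and wells lacking membranes for full effect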
* marks the source's active call; other numbers are inactive results; i = inactive; . = no result shown; + = active, no number; ! = not confirmed by another sample. Rows were chosen to be rich in hits. Some 3.2% of all compounds tested hit in one or more screens of this group.

SMILES	Kir21 inh	CHT allo act	TMEM16A inh	TMEM16A act	CHT inh	Rce1 inh
O=C(Cn1nc(-c2ccc(Cl)cc2)ccc1=O)NCC1CCCO1 (stereo not drawn)	-1.4	i	i	-17*	i	i
C#CCNC(=O)C1=C[C@@H](C2CCCCC2)C[C@@H](OCc2ccc(CO)cc2)O1	-4	i	i	i	i	+
COc1ccc(CN(C2CCCCC2C)S(=O)(=O)c2ccc(S(=O)(=O)N(C)C)cc2)cc1OC (stereo not drawn)	-1.5	i	i	-29*	i	i
Cc1ccn2c(NC3CCCCC3)c(-c3cccc(-c4cccc(Cl)c4)c3)nc2c1	-0.83	i	i	i	i	i
Cc1cccc(-n2c(SCC(=O)N3CCC(C(=O)O)CC3)nc3ccccc3c2=O)c1C	-0.8	i	i	i	i	i
Cc1ccc(CN2CCNC(=O)C2CC(=O)NC2CCCCCC2)o1 (stereo not drawn)	-0.06	i	i	i	i	+
CSc1ccc(CN(C)CC(=O)NCc2ccccc2)cc1	-3	i	i	i	i	i
CC(NC(=O)NC12CC3CC(CC(C3)C1)C2)c1ccc2c(c1)OCO2 (stereo not drawn)	-1.1	i	i	i	i	i
COc1ccc(CCC(C)NCCc2ccc(Cl)cc2Cl)cc1 (stereo not drawn)	-13*	i	i	i	i	i
Cc1ccc(S(=O)(=O)Nc2ccc(C(=O)N3CCCC3)cc2)cc1	-1.2	i	i	i	i	i
O=C(Nc1ccc(F)cc1Cl)C1=COCCO1	-1.5	i	i	i	i	i
C/C(=N\NC(=O)C(N)=O)c1cccc([N+](=O)[O-])c1	0.28	i	i	i	i	i
CC(C)CC(=O)NC(=S)Nc1ccc(S(=O)(=O)Nc2nccs2)cc1	0.13	i	i	i	i	+
Cc1onc(-c2c(Cl)cccc2Cl)c1C(=O)ONC(=O)c1ccccc1	-5.2*	i	i	i	i	i
CN(C)S(=O)(=O)c1cccc(NC(=S)Nc2ccc(Cl)cc2Cl)c1	-2.5	i	i	i	i	i
CC1=NN(c2ccccc2)C(=O)C1C=Nc1ccccc1O (stereo not drawn)	2.4	i	i	i	-5.2*	i
CCN(CC)CCOC(=O)c1ccc(NC(=O)c2ccc(Cl)c(S(=O)(=O)N3CCCCCC3)c2)cc1	1.4	i	25*	i	i	i
CCNc1c(N)c(=O)oc2ccccc12	-0.95	i	i	i	i	i
COc1ccccc1CN1CC(C(=O)N(C)CCc2nc3ccc(F)cc3[nH]2)CCC1=O (stereo not drawn)	-1.6	i	i	i	i	i
CN(C(=O)c1ccoc1)c1ccc2ccccc2c1	2.2	i	i	i	i	i
CCOC(=O)C1CCCN(C(=O)N2CCOCC2)C1 (stereo not drawn)	-0.16	i	25*	i	i	i
CCCn1c(-c2cc(OC)c(OC)c(OC)c2)nc2c1c(=O)[nH]c(=O)n2Cc1ccccc1	-0.4	i	i	i	i	i
CC(SC1=Nc2ccccc2C2CC=NN12)C(=O)NC1(C#N)CCCCC1 (stereo not drawn)	-4.6*	i	i	i	i	.
CCOc1ccccc1N1Cc2ccccc2C1	-1	i	i	-5.5*	i	i
Cc1ccccc1S(=O)(=O)c1c(C)cc(C)n(C(C)C)c1=O	-4.4*	i	i	i	i	i
SMILES	Kir21 inh	CHT allo act	TMEM16A inh	TMEM16A act	CHT inh	Rce1 inh
COC(=O)Cc1c(C)c2ccc(OCc3nn[nH]n3)cc2oc1=O	-0.71	i	i	i	i	i
COc1cc(CNCCc2ccccc2)ccc1OCc1ccc(Cl)nc1	-6.4*	i	i	i	i	i
CN(C)S(=O)(=O)c1cccc(NC(=S)Nc2cc(Cl)cc(Cl)c2)c1	-2.4	i	100*	i	i	i
N#Cc1ccc(CSc2nnc(-c3ccccn3)n2-c2ccccc2)cc1	-1.2	i	i	i	i	i
O=C(O)CC1=C(O)C(=O)N(c2ccccc2)C1c1ccc(Br)cc1 (stereo not drawn)	2.3	i	i	-13*	i	i
COc1ccc(C2c3ccc4ccccc4c3Oc3ncn(CCO)c(=N)c32)cc1 (stereo not drawn)	-5.2*	i	i	i	i	i
O=C(NCc1ccc(F)cc1)C(C(=O)NCc1ccc(F)cc1)c1ncc(C(F)(F)F)cc1Cl	1.6	i	i	-7.3*	i	i
C=CCNCCCOc1ccc(Cl)cc1C(C)(C)C	-14*	i	i	i	i	i
NC(=O)CCn1c2ccccc2c2ccccc21	2.6	i	i	i	i	.
O=C(NC1CCN(Cc2ccccc2)CC1)c1ccc(Cl)cc1Cl	-6.5*	i	i	i	i	i
N#Cc1ccc(CSc2nnc(-c3c[nH]c4ccccc34)n2-c2ccccc2)cc1	-0.14	i	i	i	i	+
OCC[C@@H]1C[C@H](O)[C@@H](O)[C@]2(CCCc3ccccc3O2)O1	-0.41	i	i	i	i	i
COC(=O)Cc1ccc(NC(=S)NCCCN2CCOCC2)cc1	0.8	i	i	i	-6.8*	i
COc1ccc(OC)c(S(=O)(=O)NCc2cn3c(C)csc3n2)c1	0.56	i	i	i	i	i
CCN(C(=O)COC(=O)c1cn(-c2ccccc2)nc1-c1ccccc1)C1CCS(=O)(=O)C1 (stereo not drawn)	0.55	i	i	i	i	+
CSc1ccc(CN2CCC(N3CC(C)OC(C)C3)CC2)cc1 (stereo not drawn)	0.33	i	i	i	i	.
CC(C)N1CCN(Cc2ccc(OCc3ccccc3)cc2)CC1CCO (stereo not drawn)	0.15	i	i	i	i	+
Cc1ccc(S(=O)(=O)Nc2cc(C(C)C)c(O)cc2C)cc1	-6.5*	i	i	i	i	i
CCOc1ccccc1N1CCN(C2=C(NS(=O)(=O)c3cccs3)C(=O)c3ccccc3C2=O)CC1	1.5	i	i	i	i	i
CCOC(=O)c1c(-c2ccccc2)oc2ccc(OCC(O)CNCCN(C)C)cc12 (stereo not drawn)	-5.2*	i	i	i	i	+
CN(C)c1ccc(CNCCC(Cc2ccccc2)c2ccco2)cc1 (stereo not drawn)	-4.7*	i	i	i	i	i
